The target of the test is Histone deacetylase 7 (Homo sapiens) (UniProt Q8WUI4). As to the kind of experiment: HDAC7 deacetylase inhibition, profiling panel, selectivity assay for E-cadherin restoration project, biochemical, human (AID 651907).

SMILES strings stand for the structures. Active and inactive are the calls of the source. The rule behind the calls is not given here.

Histone deacetylase 7 (Homo sapiens), sequence (Q8WUI4 whole entry, looked up): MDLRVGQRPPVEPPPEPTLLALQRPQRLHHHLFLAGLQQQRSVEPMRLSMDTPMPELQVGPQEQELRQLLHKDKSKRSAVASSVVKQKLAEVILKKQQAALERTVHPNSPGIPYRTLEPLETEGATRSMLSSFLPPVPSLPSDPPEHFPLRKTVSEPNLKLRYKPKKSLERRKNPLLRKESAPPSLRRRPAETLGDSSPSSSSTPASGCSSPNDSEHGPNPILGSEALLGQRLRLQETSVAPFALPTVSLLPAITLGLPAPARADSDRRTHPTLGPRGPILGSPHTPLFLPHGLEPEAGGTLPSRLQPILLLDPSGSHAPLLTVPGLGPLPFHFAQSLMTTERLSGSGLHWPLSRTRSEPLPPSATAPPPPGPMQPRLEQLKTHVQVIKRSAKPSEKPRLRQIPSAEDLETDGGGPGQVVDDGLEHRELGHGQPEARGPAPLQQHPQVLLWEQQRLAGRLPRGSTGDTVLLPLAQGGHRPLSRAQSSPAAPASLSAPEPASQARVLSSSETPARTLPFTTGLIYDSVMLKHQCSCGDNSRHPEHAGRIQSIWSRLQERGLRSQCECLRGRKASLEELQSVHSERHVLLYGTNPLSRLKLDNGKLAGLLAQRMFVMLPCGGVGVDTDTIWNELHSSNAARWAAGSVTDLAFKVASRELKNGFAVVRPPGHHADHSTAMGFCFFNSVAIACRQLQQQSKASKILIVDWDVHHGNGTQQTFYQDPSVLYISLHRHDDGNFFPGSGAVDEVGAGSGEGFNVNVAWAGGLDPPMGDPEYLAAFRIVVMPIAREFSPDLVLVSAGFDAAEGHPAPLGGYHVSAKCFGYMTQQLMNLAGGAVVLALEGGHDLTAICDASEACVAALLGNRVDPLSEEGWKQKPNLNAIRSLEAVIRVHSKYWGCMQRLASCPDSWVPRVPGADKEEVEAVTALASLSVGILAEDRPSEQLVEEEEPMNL

As for `O=C(NCCCNC(=O)c1ccc[nH]c1=O)c1cc(-c2ccccc2)on1`, the result was inactive.

The values are drawn from PubChem BioAssay AID651907 (Vanderbilt Specialized Chemistry Center, 2012).
